# IDE exosite inh: exo-site inhibitors of human insulin-degrading enzyme; purified IDE, FL-6b probe fluorescence polarization; active compounds read low; z-score at 20 µM; hit rate 6.3% among 17,000; AID 1259349;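 active = z-score of -3 or lower, meaning strong loss of probe binding signal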;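 also: His-tagged human IDE residues 42-1019 made in E. coli with 30 nM FL-6b probe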
# Target sequence (P14735 42-1019 limits assumed): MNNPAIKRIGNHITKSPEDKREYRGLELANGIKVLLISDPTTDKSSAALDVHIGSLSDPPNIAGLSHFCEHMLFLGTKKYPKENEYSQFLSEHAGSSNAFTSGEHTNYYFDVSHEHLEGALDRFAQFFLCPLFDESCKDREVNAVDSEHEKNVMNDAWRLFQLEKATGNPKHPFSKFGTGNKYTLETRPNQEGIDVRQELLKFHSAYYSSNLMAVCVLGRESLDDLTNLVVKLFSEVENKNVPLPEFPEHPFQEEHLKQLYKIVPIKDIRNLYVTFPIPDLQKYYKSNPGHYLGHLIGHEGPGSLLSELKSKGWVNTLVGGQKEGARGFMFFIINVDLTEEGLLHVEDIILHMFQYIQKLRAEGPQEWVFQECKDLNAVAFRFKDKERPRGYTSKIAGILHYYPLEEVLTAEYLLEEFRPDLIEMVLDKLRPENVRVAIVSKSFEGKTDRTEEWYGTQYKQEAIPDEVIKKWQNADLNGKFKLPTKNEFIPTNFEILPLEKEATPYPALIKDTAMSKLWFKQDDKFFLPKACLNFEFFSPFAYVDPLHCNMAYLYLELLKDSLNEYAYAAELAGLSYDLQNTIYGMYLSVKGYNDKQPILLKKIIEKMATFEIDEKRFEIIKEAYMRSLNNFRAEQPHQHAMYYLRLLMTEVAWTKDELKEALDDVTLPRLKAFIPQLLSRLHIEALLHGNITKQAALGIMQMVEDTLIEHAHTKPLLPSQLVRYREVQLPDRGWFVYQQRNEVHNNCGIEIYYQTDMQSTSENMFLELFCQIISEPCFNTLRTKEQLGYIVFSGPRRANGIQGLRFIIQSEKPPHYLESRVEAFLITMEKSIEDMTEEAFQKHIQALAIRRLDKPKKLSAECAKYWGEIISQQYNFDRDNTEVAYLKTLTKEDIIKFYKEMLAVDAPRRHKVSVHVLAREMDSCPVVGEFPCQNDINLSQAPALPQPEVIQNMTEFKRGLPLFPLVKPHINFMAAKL
# The depositor's hits bear a star. Many of the other results were omitted from the sample, so hits are more common in it than they were.
SMILES,IDE exosite inh
COCCNC(=O)[C@H]1[C@H](CO)[C@H]2Cn3c(cccc3=O)[C@@H]1N2Cc1cccc(Cl)c1,1.6
CN1C(=O)c2cc(NC(=O)Nc3ccccc3Cl)ccc2OC[C@H]2O[C@H](CC(=O)O)CC[C@@H]21,-6.2*
O=C(c1ccncc1)N1CC2(C1)[C@H](c1ccccc1)[C@H](CO)N2CC1CC1,-1
CS(=O)(=O)N1[C@H](C#N)[C@H](c2ccc(C#CC3CCCCC3)cc2)[C@H]1CO,4.2
Cc1ccc(-c2ccc(C3[C@H]4CNC[C@@H]3N4S(=O)(=O)c3cn(C)cn3)cc2)cc1 (stereo partly specified),3.7
CCC(=O)N1CCCCN2[C@H](C1)[C@H](c1ccc(C#Cc3ccccc3F)cc1)[C@@H]2CO,-4.6*
CC[C@H]1C/C=C\C[C@H](c2ccc(OC)cc2OC)NC(=O)[C@H](C)CC(=O)N1,1.3
CN(C)C(=O)c1cccc(-c2ccc(C3[C@H]4CNC[C@@H]3N4Cc3cc(F)ccc3F)cc2)c1 (stereo partly specified),2.5
OC[C@@H]1[C@@H](c2ccc(-c3ccc(F)cc3)cc2)[C@@H]2CN(Cc3cccnc3)CCCCN12,1.2
Cc1ccccc1S(=O)(=O)N1CCCCN2[C@H](CO)[C@@H](c3ccc(-c4cncnc4)cc3)[C@@H]2C1,-4.6*
C[C@H](CO)N1C[C@H](C)[C@H](CN(C)Cc2ccc(Oc3ccccc3)cc2)Oc2ccc(N(C)C)cc2C1=O,-4.2*
COc1ccc2c3c([nH]c2c1)[C@H](CO)N(Cc1ccccc1)CC31CCN(C(=O)NC(C)C)CC1,-1.8
CC(C)C#Cc1ccc([C@@H]2[C@@H](CO)N3C(=O)CN(C(=O)c4ccc5c(c4)OCO5)C[C@H]23)cc1,-0.36
CCS(=O)(=O)N1CCCCN2[C@H](CO)[C@H](c3ccc(-c4ccc(C(=O)N(C)C)cc4)cc3)[C@H]2C1,0.47
CCCNC(=O)N(C)C[C@H]1N[C@@H](CO)[C@@H]1c1ccc(C2=CCCCC2)cc1,4
COc1ccc2c3c(n(C)c2c1)[C@H](CO)N(C)CC31CCN(C(=O)c2cccnc2)CC1,-0.19
CCCC#Cc1ccc([C@@H]2[C@H]3CN(C(=O)Cc4cccnc4)CC(=O)N3[C@H]2CO)cc1,-4.3*
COCC(=O)N1[C@@H](C#N)[C@H](c2ccc(C#Cc3ccccc3F)cc2)[C@@H]1CO,-4.3*
CC(=O)NC[C@H]1[C@H](c2ccc(-c3cccnc3)cc2)[C@H](CO)N1C(=O)C1CCC1,3.5
CC(C)C#Cc1ccc([C@H]2[C@H]3CN(S(=O)(=O)c4ccccc4)CC(=O)N3[C@H]2CO)cc1,-0.73
N#C[C@H]1[C@@H](c2ccccc2)[C@@H](CO)N1C(=O)Cc1ccccc1,-0.25
COCC(=O)N1CC(=O)N2[C@@H](CO)[C@@H](c3ccc(-c4cccnc4)cc3)[C@@H]2C1,3.4
CO[C@@H]1CN(C)C(=O)c2ccc(NS(C)(=O)=O)cc2OC[C@@H](C)N(S(=O)(=O)CC(F)(F)F)C[C@H]1C,-0.45
CN(C)C(=O)c1ccc(-c2ccc(C3[C@@H]4CN(C(=O)Cc5ccncc5)C[C@H]3N4)cc2)cc1 (stereo partly specified),3.6
C[C@H]1CN([C@@H](C)CO)C(=O)c2cc(NC(=O)C3CC3)ccc2O[C@H]1CN(C)S(=O)(=O)c1ccccc1,0.3
SMILES,IDE exosite inh
CO[C@@H](CN(C)C(=O)c1cc(Cl)cc(Cl)c1)[C@@H](C)CN(C(=O)Nc1ccc(F)cc1)[C@@H](C)CO,-0.44
CCC(=O)N1[C@H](CO)[C@H]2c3ccccc3N(C(=O)c3cnccn3)C[C@H]21,2
CN(C)CC(=O)N1CCCCN2[C@H](C1)[C@@H](c1ccc(/C=C/c3ccccc3)cc1)[C@@H]2CO,-5.9*
N#C[C@H]1[C@@H](c2ccccc2C2=CCCC2)[C@@H](CO)N1S(=O)(=O)c1ccccc1,5.1
COc1ccccc1-c1ccc([C@H]2[C@@H](CO)N3CCCCN(C(=O)CN4CCOCC4)C[C@H]23)cc1,-2.8
C/C=C/c1ccc([C@@H]2[C@@H](CN(C)C(=O)CC3CC3)N(C(=O)C3CC3)[C@H]2CO)cc1,0.55
CC(C)[C@H]1COCc2cn(nn2)CCC[C@@H](C)C(=O)N1,0.82
O=C(NC1CCCC1)N1CCCCN2[C@@H](CO)[C@@H](c3ccc(-c4ccncc4)cc3)[C@@H]2C1,4.8
COc1ccc2c3c([nH]c2c1)[C@@H](CO)N(S(C)(=O)=O)CC31CN(C(=O)Cc2cccnc2)C1,0.033
Cc1cccc(-c2ccc([C@H]3[C@H](CO)N4C(=O)CN(C(=O)c5cccnc5)C[C@@H]34)cc2)c1,-9.6*
O=C(Cc1cccnc1)N1CC(=O)N2[C@H](CO)[C@@H](c3ccc(-c4cccc(F)c4)cc3)[C@H]2C1,2.1
O=C(Nc1cccc(F)c1)N1[C@@H]2CNC[C@H]1C2c1ccc(-c2cncnc2)cc1 (stereo partly specified),-2.7
COCC(=O)Nc1ccc2c(c1)[C@@H]1C[C@H](CC(=O)N3CCOCC3)O[C@@H](CO)[C@@H]1O2,-1.5
COc1cccc(C(=O)Nc2ccc3c(c2)C(=O)N(C)[C@H]2CC[C@@H](CC(=O)NCc4ccc(F)cc4)O[C@H]2CO3)c1,-2.9
COc1ccccc1-c1ccc([C@@H]2[C@H](C#N)N(C(=O)C3CCC3)[C@H]2CO)cc1,-1.5
CN(C)C(=O)c1cccc(-c2ccc([C@@H]3[C@@H](CO)N(C(=O)C4CCC4)[C@H]3C#N)cc2)c1,1.7
O=C1CN(S(=O)(=O)Cc2ccccc2)C[C@@H]2[C@H](c3ccc(C#CCC4CCCC4)cc3)[C@@H](CO)N12,2.2
Cc1ccccc1-c1ccc([C@H]2[C@@H](CO)N3CCCCN(C(=O)Nc4ccc(F)cc4)C[C@@H]23)cc1,-1.6
O=C(c1ccc2c(c1)OCO2)N1CC(=O)N2[C@H](C1)[C@H](c1ccc(C#CC3CCCC3)cc1)[C@@H]2CO,0.63
C/C=C/c1ccc([C@H]2[C@@H](CO)N(C(=O)CC)[C@H]2CN(C)S(C)(=O)=O)cc1,2.8
N#C[C@@H]1[C@@H](c2ccccc2-c2ccccc2F)[C@@H](CO)N1C(=O)C1CCOCC1,0.94
CNC[C@@H]1OCCCC[C@H](C)Oc2ccc(NS(=O)(=O)c3ccc(F)cc3)cc2C(=O)N([C@@H](C)CO)C[C@H]1C,0.74
CC(C)[C@@H]1CC=CC[C@H](C)Oc2ccccc2C(=O)N(C)[C@@H](Cc2ccccc2)C(=O)N1 (mixture of isomers),0.75
CC(C)CC#Cc1ccc([C@H]2[C@@H](CO)N3C(=O)CN(C(=O)NC(C)C)C[C@H]23)cc1,3
OC[C@@H]1[C@H](c2ccc(-c3ccccc3F)cc2)[C@H]2CN(Cc3cncnc3)CCCCN12,-1.7
SMILES,IDE exosite inh
COc1ccccc1-c1ccc([C@@H]2[C@@H](C#N)N(C(=O)C3CCC3)[C@H]2CO)cc1,-5.2*
CCCC#Cc1ccc2c(c1)O[C@@H](CN(C)Cc1ccccn1)[C@H](C)CN([C@H](C)CO)S2(=O)=O,-1.8
C/C=C/c1ccc([C@@H]2[C@@H](CO)N(C(C)=O)[C@@H]2CN(C)S(C)(=O)=O)cc1,3
C[C@@H](O)C#Cc1ccc([C@H]2[C@@H](CO)N3CCCCN(C(=O)c4ccc(F)cc4)C[C@@H]23)cc1,3.3
O=C(c1ccc(F)cc1)N1CC(=O)N2[C@H](CO)[C@@H](c3ccc(/C=C/c4ccccc4)cc3)[C@H]2C1,2
CN(C)CC#Cc1ccc([C@@H]2[C@H](CO)N3CCCCN(C(=O)CN(C)C)C[C@@H]23)cc1,4
COc1ccccc1NC(=O)N1CC(=O)N2[C@H](CO)[C@@H](c3ccc(-c4ccccc4)cc3)[C@H]2C1,-0.5
COc1ccccc1-c1ccc(C2[C@H]3CNC[C@@H]2N3S(=O)(=O)c2ccccc2C)cc1 (stereo partly specified),4.7

# Bioassay records from PubChem.
